The values below come from the supplement of paper PMC13380429.

A number with no mark means an inactive call.

The assay deals with Vero E6 infected with SARS-CoV-2. The assay can be described thus: SARS-CoV-2 infection rate relative to infected DMSO; higher = more infection, active = 60 or less. The conditions noted are these: 24 h.
Consider `O=c1c(O)c(-c2ccc(O)c(O)c2)oc2cc(O)cc(O)c12` [quercetin] (10 µM), for which the SARS-CoV-2 infection rate is 102%.
`NCCc1cc[nH]n1` [betazole] (10 µM): the SARS-CoV-2 infection rate is 105%.
The same measure for `CN(C)C(=N)NCCC[C@H](N)C(=O)O` [asymmetrical-dimethylarginine] (10 µM): 95.5%.
For the compound `Cc1ccc(C(=O)Nc2ccc(S(=O)(=O)O)c3cc(S(=O)(=O)O)cc(S(=O)(=O)O)c23)cc1NC(=O)c1cccc(NC(=O)Nc2cccc(C(=O)Nc3cc(C(=O)Nc4ccc(S(=O)(=O)O)c5cc(S(=O)(=O)O)cc(S(=O)(=O)O)c45)ccc3C)c2)c1` [suramin] (10 µM), the SARS-CoV-2 infection rate was 101%.
With `CC(C)NCCN(C(C)C)S(=O)(=O)c1ccc(Cl)cc1Cl` (10 µM), the SARS-CoV-2 infection rate was 110%.
Regarding `C[C@]12CC[C@@H]3c4ccc(OC(=O)N(CCCl)CCCl)cc4CC[C@H]3[C@@H]1CC[C@@H]2OP(=O)(O)O` [estramustine-phosphate] (10 µM), the SARS-CoV-2 infection rate is 100%.
Take `N[C@@H](CS)C(=O)O` [L-cysteine] (10 µM): the SARS-CoV-2 infection rate is 94%.
The same measure for `Cc1cc(C)nc(NS(=O)(=O)c2ccc(NC(=S)NC(=O)COc3ccc(Br)cc3Cl)cc2)n1` (10 µM): 108%; for `Cc1cccc(OCC(O)CNC(C)(C)C)c1C` (stereo unspecified) [xibenolol] (10 µM): 97.5%.
The same measure for `CC(=O)N1CCN(CCOc2ccc(C3CCN(C4=Nn5c(nnc5C(F)(F)F)CC4)CC3)cc2)CC1` (0.833333 µM): 98.5%; for `FC(F)(F)C(F)(F)C(F)(F)C(F)(F)C(F)(F)C(F)(F)C(F)(F)C(F)(F)Br` [perflubron] (10 µM): 102%; for `N[C@@]1(C(=O)O)CC[C@H]2[C@H](C(=O)O)[C@H]21` [eglumetad] (10 µM): 114%.
On to `CC(=O)Nc1cccc(-n2c(=O)n(C3CC3)c(=O)c3c(Nc4ccc(I)cc4F)n(C)c(=O)c(C)c32)c1` [trametinib] (0.833333 µM), for which the SARS-CoV-2 infection rate was 89%.
The same measure for `N[C@H](C(=O)O)c1ccc(O)c(C(=O)O)c1` [3-carboxy-4-hydroxyphenylglycine-(S)] (10 µM): 95%; for `O=C(O)CCN(O)C(=O)CCCCCCCCC1CC1` (10 µM): 102%.
For the compound `C#C[C@]1(O)CC[C@H]2[C@@H]3CCC4=CC(=O)CC[C@@H]4[C@H]3CC[C@@]21CC` [norgestrel] (10 µM), the SARS-CoV-2 infection rate was 102%.
To `CCc1cncnc1N1CCN(Cc2nc3cc(C(F)(F)F)ccc3[nH]2)CC1` (10 µM) belongs 116%.
Regarding `CC[C@@]1(O)C(=O)OCc2c1cc1n(c2=O)Cc2cc3ccccc3nc2-1` [camptothecin] (0.833333 µM), the SARS-CoV-2 infection rate was 114%.
On to `Cc1c(Cl)cccc1Nc1ccccc1C(=O)O` [tolfenamic-acid] (10 µM), for which the SARS-CoV-2 infection rate was 110%.
In the case of `N#CCCCSC(=N)N` [kevetrin] (10 µM), the SARS-CoV-2 infection rate was 92%.
The same measure for `O=C(O)C[C@H]1CC[C@H](c2ccc(-c3ccc(Nc4ccc(C(F)(F)F)nc4)cn3)cc2)CC1` (10 µM): 73.5%; for `Nc1nc2cc(-c3ccc4ncc(C(=O)N5CCOCC5)n4c3)ccc2o1` (10 µM): 92%; for `C[C@H](N)C(=O)N[C@@]1(C(=O)O)C[C@@H](Sc2nnc[nH]2)[C@H]2[C@H](C(=O)O)[C@H]21` (10 µM): 114%.
The same measure for `N=C(N)NCCN1CCCCCCC1` [guanethidine] (10 µM): 109%; for `O[C@@H](Cc1ccncc1)C(Cl)(Cl)Cl` (10 µM): 83.5%.
As to `COc1ccc2c(c1OC)C(=O)O[C@@H]2[C@H]1c2cc3c(cc2CCN1C)OCO3` [hydrastine-(1R,9S)] (10 µM), the SARS-CoV-2 infection rate was 108%.
As to `COc1ccc(C(=O)c2c(C)n(CCN3CCOCC3)c3cc(I)ccc23)cc1` (10 µM), the SARS-CoV-2 infection rate was 102%.
The same measure for `CCOCOC[C@H](C[C@H](C)C(=O)NO)NC(=O)c1ccc(Oc2ccccc2)cc1` (10 µM): 98.5%.
The same measure for `O=C(Nc1ccccc1C(=O)Nc1ccc(CCO)cc1)c1ccc([N+](=O)[O-])cc1` (10 µM): 112%.
For `c1nc2c(NC3CCCCC3)nc(Nc3ccc(N4CCOCC4)cc3)nc2[nH]1` [reversine] (10 µM), the SARS-CoV-2 infection rate is 106%.
Consider `CSc1ccc(C(=O)/C=C/c2cc(C)c(OC(C)(C)C(=O)O)c(C)c2)cc1` [elafibranor] (10 µM), for which the SARS-CoV-2 infection rate was 110%.
